From PubChem BioAssay AID1159580 (chemical genetic matrix, 2015)
The whole screen tested about 5,500 compounds, of which about 2,000 (36%) were called active. About 18% were inconclusive and are not listed. No stated cut-off is given here; in the data, active means normalized growth mostly below about 0.91 (no sharp cut-off); inconclusive means no clear call, values can overlap the other calls; inactive means mostly above about 0.92. The list shows a part of the results.

Experiment: chemical genetic growth profiling, strain panel (AID 1159580);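 further: tested at 20 µM; growth read once vehicle control cultures reached saturation at 30 °C; 1 = growth at the plate median or of vehicle wells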
Details: S. cerevisiae deletion strains, growth OD

Measured: normalized growth

C[C@]12CCC(=O)C=C1CC[C@@H]1[C@@H]2CC[C@]2(C)C(=O)CC[C@@H]12
inactive: locus YAL040C, strain CLN3, stronger effect = lower value 1.01 | locus YCL061C, strain MRC1 (second series), stronger effect = lower value 0.994 | locus YDR150W, strain NUM1, stronger effect = lower value 0.988 | locus YDR363W, strain ESC2, stronger effect = lower value 0.999 | locus YER002W, strain NOP16, stronger effect = lower value 0.99 | locus YGR078C, strain PAC10, stronger effect = lower value 0.987 | locus YJR075W, strain HOC1, stronger effect = lower value 0.991 | locus YNL128W, strain TEP1, stronger effect = lower value 0.996 | locus YNL175C, strain NOP13, stronger effect = lower value 0.997 | locus YNL197C, strain WHI3, stronger effect = lower value 0.997 | locus YNL224C, strain SQS1, stronger effect = lower value 1.01 | locus YOR083W, strain WHI5 (second series), stronger effect = lower value 0.924 | locus YPL241C, strain CIN2, stronger effect = lower value 0.997
